26 molecules from PubChem BioAssay (NCI) can be followed below.

Structures are written as SMILES. Compounds without any hit were thinned out: in the full panel of roughly 83,000, 20% have a hit.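 How to read the values: 0–100, growth inhibition (40 = 60% inhibited); 0, no net growth; -100 to 0, cell death (-40 = 40% of starting cells died; -100 = all dead).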 A number with no mark means an inactive call. Calls of active or inactive are those of the source. Rule for the calls: active = growth percent below 10; inactive = the rest.

Test systems include T-47D breast; BT-549 breast; MDA-MB-435 melanoma; MCF7 breast; HCT-116 colon; HCC-2998 colon; KM12 colon; SW-620 colon.
Holding throughout (experiment): NCI-60 one-dose screen, 48 h (100 = growth as untreated, 0 = no growth, -100 = all killed)
Holding throughout (conditions): 10 µM unless noted

Consider `CCCCNC(=O)Oc1ccc2c(=O)c3sc4c(=O)c5ccccc5c(=O)c4c3c(=O)c2c1`, for which the growth was -38.5% (active) in the test with T-47D breast; -90.2% (active) in the test with BT-549 breast; -88.9% (active) with MDA-MB-435 melanoma; -59.2% (active) in the test with MCF7 breast; -15.6% (active) in the test with HCT-116 colon; -87.1% (active) in the test with HCC-2998 colon. In addition, the growth in the test with KM12 colon is -29.9% (active).

Regarding `COc1ccc(C2=Nc3c(N)ncnc3NC(c3ccc4c(c3)OCO4)C2)cc1` (stereo not given), the growth in the test on T-47D breast is 80.3%; in the test with BT-549 breast, 89%; in the test on MDA-MB-435 melanoma, 94.2%; with MCF7 breast it was 76.1%; with HCT-116 colon, 74.2%; in the test with HCC-2998 colon, -6.86% (active). For the same molecule, the growth in the test with KM12 colon is 95.8%.

Turning to `O=S(=O)(O)c1ccc(N/N=C/c2ccccc2Cl)cc1`, the growth was 106% in the test on T-47D breast; 102% in the test with MDA-MB-435 melanoma; 108% with SW-620 colon; 99.2% with MCF7 breast; 104% in the test on HCT-116 colon; 116% in the test on KM12 colon.

`COc1ccc(S(=O)(=O)NCCNc2nccc(-c3c(-c4cccc(F)c4)nc4sccn34)n2)cc1`: the growth is 25% with T-47D breast; 47% with BT-549 breast; 14.7% in the test with MDA-MB-435 melanoma; 19.7% in the test on HCT-116 colon; 52.9% in the test on HCC-2998 colon; 18.3% with KM12 colon.

On to `COc1cc(N2C(=O)c3nccnc3C2=O)cc(OC)c1OC`, for which the growth with T-47D breast is 96.9%; in the test on BT-549 breast, 95.2%; in the test on MDA-MB-435 melanoma it was 107%; with MCF7 breast, 95.7%; with HCT-116 colon, 103%; in the test on KM12 colon, 110%.

Regarding `CN1CCN(CC(=O)Nc2nc(-c3cccc(NS(=O)(=O)c4cccc5c(N(C)C)cccc45)c3)cs2)CC1`, the growth with T-47D breast is 64.3%; in the test with BT-549 breast, 97.1%; in the test with MDA-MB-435 melanoma it was 68.4%; in the test on MCF7 breast it was 49.9%; in the test on HCT-116 colon it was 88.4%; in the test with HCC-2998 colon, 53.6%. For the same molecule, in the test with KM12 colon, the growth was 71.4%.

As to `O=C1Nc2ccccc2/C1=C/c1cn(C(=O)c2ccc(Cl)cc2)c2ccccc12`, the growth is 96.4% with BT-549 breast; 110% in the test with MDA-MB-435 melanoma; 59.1% in the test on MCF7 breast; 91.6% with HCT-116 colon; 40.9% in the test with KM12 colon.

With `O=c1oc2ccccc2c(Cl)c1Cl`, the growth in the test on T-47D breast was 43.1%; in the test with MDA-MB-435 melanoma it was 52%; in the test on SW-620 colon, 48.9%; in the test with MCF7 breast, 34%; with HCT-116 colon, 32.5%; in the test with HCC-2998 colon, 93.1%. Also, the growth in the test on KM12 colon is 83.6%.

Consider `CC1(C)CC(=O)CC2(C1)N=C(N)Nc1nc3ccccc3n12` (stereo not given), for which the growth is 106% with T-47D breast; 104% in the test on MDA-MB-435 melanoma; 109% with SW-620 colon; 89.4% in the test with MCF7 breast; 96.8% with HCT-116 colon; 108% in the test on KM12 colon.

Regarding `CCN(CC)c1nc(SCC(=O)Nc2nc3ccc(C)cc3s2)nc(-c2ccccc2)c1C#N`, the growth in the test on T-47D breast was 75.8%; in the test with BT-549 breast, 93.3%; with MDA-MB-435 melanoma it was 98.5%; with HCT-116 colon, 83%; in the test with HCC-2998 colon, 110%; with KM12 colon, 104%.

As for `COc1cc2ncn3c(=O)c4c5c(sc4nc3c2cc1OC)CCCC5`, the growth was 100% in the test on T-47D breast; 99.9% in the test on BT-549 breast; 92.5% with MDA-MB-435 melanoma; 91.4% with MCF7 breast; 95.5% with HCT-116 colon; 102% in the test on HCC-2998 colon. For the same molecule, the growth with KM12 colon was 97.4%.

`O=C(Nc1ccccc1-c1nc2ccccc2c(=O)[nH]1)c1cc2ccccc2[nH]1`: the growth in the test on T-47D breast was 70.1%; in the test on BT-549 breast, 85.3%; with MDA-MB-435 melanoma, 106%; in the test with MCF7 breast, 68%; with HCT-116 colon, 83.5%; in the test on HCC-2998 colon it was 104%. Also, the growth in the test on KM12 colon was 88.2%.

With `Cc1ccc2c(c1)Sc1c(ccc3ccccc13)N2`, the growth with T-47D breast was 47.2%; with BT-549 breast, 81.2%; in the test with MDA-MB-435 melanoma it was 81.6%; in the test on HCT-116 colon, 29.1%; in the test on HCC-2998 colon it was 67.6%; in the test with KM12 colon, 55.1%.

Regarding `Cc1c(C)c2c(c(C)c1OCC(=O)O)CC[C@@](C)(CCC[C@@H](C)CCC[C@@H](C)CCCC(C)C)O2`, the growth is 23.6% [50 µM] with T-47D breast; -4.37% [50 µM] (active) with BT-549 breast; 15% [50 µM] in the test on MDA-MB-435 melanoma; 15.6% [50 µM] with MCF7 breast; -66.1% [50 µM] (active) in the test with HCT-116 colon; -3.58% [50 µM] (active) with HCC-2998 colon. Further, the growth with KM12 colon is -73.8% [50 µM] (active).

Regarding `Cc1ccc(S(=O)(=O)n2cc(CNc3ccc(N4CCOCC4=O)cc3)c3ccccc32)cc1`, the growth was 56.9% in the test on T-47D breast; 97% with MDA-MB-435 melanoma; 78.7% with SW-620 colon; 61.9% in the test on MCF7 breast; 76.8% with HCT-116 colon; 97.8% with HCC-2998 colon. Besides, in the test with KM12 colon, the growth is 96.7%.

With `COc1ccc(-c2[nH]c(=S)n(C(CC3(C)NCC(=O)N3n3c(-c4ccccc4)cc(C)nc3=S)c3ccc(OC)cc3)c(=O)c2Br)cc1` (stereo not given), the growth in the test with T-47D breast is 22.8%; in the test with MDA-MB-435 melanoma, 57.4%; with SW-620 colon it was 37.2%; with MCF7 breast it was 16.5%; with HCT-116 colon it was 21.8%; in the test on HCC-2998 colon it was 61.2%. Further, the growth with KM12 colon was 37%.

As to `O=C(/C=C/c1c(Cl)nc2sccn12)c1nccs1`, the growth in the test on T-47D breast is 87.5%; in the test with BT-549 breast, 109%; in the test with MDA-MB-435 melanoma it was 91.9%; in the test on MCF7 breast, 76.2%; in the test with HCT-116 colon, 81.1%; in the test on HCC-2998 colon, 102%. Moreover, the growth in the test on KM12 colon is 89.7%.

As to `COc1ccc(-c2cc(-c3cc(OC)ccc3OC)nc(SCC(=O)c3ccccc3)c2C#N)cc1`, the growth with T-47D breast was 80.8%; with BT-549 breast, 109%; with MDA-MB-435 melanoma, 103%; with MCF7 breast it was 98.3%; with HCT-116 colon it was 88.5%; in the test on HCC-2998 colon, 108%. The growth with KM12 colon is 96.8%.

As to `NS(=O)(=O)c1ccc(-n2nc(C(=O)N/N=C\c3ccc(F)cc3)cc2-c2ccc(Cl)cc2)cc1`, the growth in the test with T-47D breast is 79.5%; in the test with MDA-MB-435 melanoma, 94.3%; in the test with SW-620 colon it was 95.8%; in the test with MCF7 breast, 81.3%; with HCT-116 colon it was 98%; in the test on HCC-2998 colon, 98%. In the test on KM12 colon, the growth is 96.9%.

In the case of `COc1ccc(C2c3ccc4ccccc4c3Oc3nc(C)[nH]c(=O)c32)cc1` (stereo not given), the growth in the test on T-47D breast is 92.2%; in the test on BT-549 breast, 109%; in the test with MDA-MB-435 melanoma it was 42.4%; in the test on HCT-116 colon, 107%; with HCC-2998 colon it was 103%; in the test on KM12 colon, 98.6%.

Consider `COc1cccc(/C=C/C(=O)c2c(C)nc3ccccc3c2/C=C/c2ccc(C)cc2)c1OC`, for which the growth in the test on T-47D breast was 29.1%; with BT-549 breast, 69.1%; in the test on MDA-MB-435 melanoma, 55.5%; in the test on HCT-116 colon, 8.38% (active); in the test with HCC-2998 colon, 36.4%; with KM12 colon, 65.6%.

In the case of `N/C(=N/N=C/c1ccccc1)N/N=C\c1ccccc1`, the growth with T-47D breast was 37.6%; in the test with MDA-MB-435 melanoma it was -3.26% (active); in the test with SW-620 colon, 33.5%; in the test with MCF7 breast, 31.6%; with HCT-116 colon, 35.9%; in the test with KM12 colon it was 35%.

In the case of `N#Cc1nc(C#N)c(Sc2ccccc2)c(Sc2ccccc2)c1Sc1ccccc1`, the growth in the test with T-47D breast was -71.7% (active); in the test on MDA-MB-435 melanoma, -14.2% (active); in the test with SW-620 colon, -67.2% (active); in the test with MCF7 breast, -72.1% (active); in the test with HCT-116 colon it was -30.7% (active); with HCC-2998 colon it was -85.4% (active). In addition, in the test on KM12 colon, the growth was -85.2% (active).

On to `COc1ccc(NC(=O)CSc2nnc(-c3cc(-c4ccc(S(N)(=O)=O)cc4)nc4ccccc34)n2-c2ccccc2)cc1`, for which the growth in the test with T-47D breast is 58.2%; with MDA-MB-435 melanoma, 92.2%; in the test with SW-620 colon, 97.6%; in the test with MCF7 breast it was 78.8%; in the test with HCT-116 colon, 73.9%; in the test with HCC-2998 colon, 101%. Besides, the growth in the test on KM12 colon is 92.7%.

As for `COc1ccc(C(=O)/C=C/c2c(C(F)(F)F)nc3sccn23)cc1OC`, the growth in the test with T-47D breast was -16.9% (active); in the test on BT-549 breast it was 11.3%; with MDA-MB-435 melanoma, 3.47% (active); in the test with MCF7 breast, 7.83% (active); with HCT-116 colon, 6.66% (active); in the test with HCC-2998 colon, 31.4%. Moreover, the growth in the test with KM12 colon was 11.2%.

In the case of `c1csc(-c2c3ccc(=[N+]4CCCCC4)cc-3oc3cc(N4CCCCC4)ccc23)c1`, the growth was -60.7% (active) in the test on T-47D breast; -46.5% (active) in the test on MDA-MB-435 melanoma; -76% (active) in the test with SW-620 colon; -57.2% (active) with MCF7 breast; -97.1% (active) in the test on HCT-116 colon; -94.2% (active) with HCC-2998 colon.
